Data taken from PubChem BioAssay (NCI).
About 83,000 compounds went through this panel and 20% of them were active in at least one assay; those are over-represented in the sample as a whole.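 Values shown are percent growth following 48 h exposure of cells in 96-well plates to a single concentration of compound; below 10 was considered active.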 Values without a mark were called inactive. The source made the active and inactive calls.

Key:
Assay in all cases: NCI-60 one-dose screen, 48 h (100 = growth as untreated, 0 = no growth, -100 = all killed)
Details in all cases: 10 µM unless noted
[1] = test system: SR leukemia
[2] = test system: RPMI-8226 leukemia
[3] = test system: OVCAR-8 ovarian
[4] = test system: OVCAR-5 ovarian
[5] = test system: OVCAR-4 ovarian
[6] = test system: SK-OV-3 ovarian
[7] = test system: IGROV1 ovarian
[8] = test system: HS 578T breast
[9] = test system: NCI/ADR-RES ovarian
[10] = test system: OVCAR-3 ovarian

SMILES	growth [1]	growth [2]	growth [3]	growth [4]	growth [5]	growth [6]	growth [7]	growth [8]	growth [9]	growth [10]
CCCCCCNC(=O)Oc1ccc(/C(=C(/C)c2ccc(Cl)cc2)c2ccc(OCCN3CCCCCC3)cc2)cc1	2.59% (active)	64.3%	78.2%	83%	61%	96%	68.4%	63.8%	79.4%	
Brc1cccc(-c2cc(-c3ccc4c(c3)OC=CO4)[nH]n2)c1	27.6%	22.5%	42.3%	71.5%	82.1%	67.9%	41.3%	58.8%	15.3%	
O=C1[C@@H]2Cc3c([nH]c4ccccc34)[C@@H](c3ccc(Cl)cc3)N2C(=O)CN1C1CCN(Cc2c(F)cccc2F)CC1	-4.42% (active)	12.5%	43.7%	59.4%	44.8%	68.5%	25.6%	53.8%	42.5%	
Cc1ccsc1[C@H]1c2[nH]c3ccccc3c2C[C@H]2C(=O)N(CCCCCCC(=O)NO)CC(=O)N12	42%	58.8%	79.2%	73.7%	106%	105%	87.4%	85.4%	95.9%	
CCOP(=O)(OCC)OC[C@]12CCC(C)(C)C[C@H]1C1=CC[C@@H]3[C@@]4(C)CC[C@H](OP(=O)(OCC)OCC)C(C)(C)[C@@H]4CC[C@@]3(C)[C@]1(C)CC2	35%	5.23% (active)	60.4%	75.2%	65.9%	73.2%	68.1%	83.2%	65.8%	
C[C@H](Nc1ncnc2ccc(-c3cnc(Cl)c(NS(C)(=O)=O)c3)cc12)c1ccccc1	-20.1% (active)	-7.72% (active)	-26.3% (active)	-14.9% (active)	0.576% (active)	-65.5% (active)		-20% (active)	7.69% (active)	-65.9% (active)
CC(Nc1c(C#N)cnc2ccc(-c3cncc(-c4n[nH]c(=O)o4)c3)cc12)c1ccccc1 (stereo unspecified)	6.62% (active)	10.5%	18.1%	26%	-5.14% (active)	3.52% (active)		-22.2% (active)	67.7%	3.98% (active)
CC(O)c1cccc(/C(N)=N/C(N)=N/c2nc3ccccc3s2)c1 (stereo unspecified)	82.3%	67.3%	97.2%	100%	105%	105%		91.9%	95.6%	102%
CN1CCN(Cc2ccc(NC(=O)c3cncc(C#Cc4cnc5ccc(N6CCOCC6)nn45)c3)cc2C(F)(F)F)CC1	-28.4% (active)	-23.9% (active)	-37.6% (active)	-20.4% (active)	-19.7% (active)	-31.9% (active)	-32.8% (active)	-27.8% (active)	-15.8% (active)	
Cc1ccc(N2CCN(C3=C(Cl)C(=O)c4ncccc4C3=O)CC2)cc1	4.58% (active)	11.8%	67.9%	110%	48.3%	112%	58.6%	79.7%	55.8%	
O=C1C(SCc2ccccc2)=C(Cl)CN1c1ccc(Cl)cc1	1.35% (active)	88.8%	95.2%	109%	103%	117%	104%	100%	105%	
C#CCOc1ccc(-c2csc(NC(=O)C=C)n2)cc1NS(=O)(=O)c1cccc2c(N(C)C)cccc12	8.34% (active)	-9.93% (active)	23.2%	81.1%	63.2%	118%	32.3%	79.2%	27.5%	
O=C1Nc2ccccc2/C1=N\c1nnc(-c2ccccc2)o1	105%	101%	102%	106%	98.7%	82.5%	72.1%	90.1%	95.6%	
O=S(=O)(Oc1ccc(-c2cn3ccsc3n2)cc1)c1cccc(C(F)(F)F)c1	95.2%	97.5%	101%	107%	96.5%	108%	107%	102%	108%	
Cc1cccc(N2CCN(C3=C(Cl)C(=O)c4ncccc4C3=O)CC2)c1	3.39% (active)	46.8%	80.6%	111%	67%	92.9%	73.1%	70.6%	78.7%	
COc1cccc2c1[C@H](OC)[C@]13O[C@@]1(C2=O)[C@H](O)[C@H](C)[C@@](O)(C(=O)[C@@H]1O[C@H]1C)[C@@H]3O	-30% (active)	-27.5% (active)	-13.2% (active)	6.04% (active)	-13.3% (active)	-10.4% (active)		-30% (active)	-23% (active)	-34.6% (active)
COc1ccc(C2C(C#N)=C(/N=C/c3ccc(Cl)cc3)Oc3c2sc2c(C)cccc32)cc1 (stereo unspecified)	16.5%	22.6%	23.4%	34.9%	76.5%	42.8%	23.6%	-4.66% (active)	11.2%	
O=C(O)CC1CCN(c2ccc3nnc(Cl)n3n2)CC1	110%	111%	104%	97.3%	108%	96.2%	102%	102%	98.6%	
CNC(=O)c1cc(N2CCc3cc(NC(=O)Nc4ccc(N5CCN(C)CC5)c(C(F)(F)F)c4)ccc32)ccn1	-12.6% (active)	-16.4% (active)	95.9%	95.3%	83.4%	107%	96.2%	61.4%	97.4%	
CN1CCN(Cc2ccc(NC(=O)c3cncc(C#Cc4cnc5ccc(NCCO)nn45)c3)cc2C(F)(F)F)CC1	4.47% (active)	-15.2% (active)	1.73% (active)	5.23% (active)	-9.76% (active)	-10.5% (active)	-1.21% (active)	-13.3% (active)	81.1%	
O=C1Nc2ccccc2/C1=C/c1ccc(OCC(=O)c2ccccc2)cc1	101%	95%	94.8%	102%	96.5%	102%	102%	93.9%	98.2%	
CN(C)c1cccc2c(S(=O)(=O)Nc3cccc(-c4csc(NC(=O)CCCCCN5CCN(CCO)CC5)n4)c3)cccc12	-9.78% (active)	47.2%	89%	88.7%	92.4%	107%	86.1%	85.1%	103%	
COc1ccccc1Cn1cc(C#N)c(N)c1C(=O)c1ccc(Br)cc1	112%	93.7%	98.3%	104%	73.8%	107%		94.4%	93.6%	104%
O=C(CSc1nc2ccccc2c(=O)n1-c1ccccc1)Nc1ccc(S(=O)(=O)Nc2nccs2)cc1	65%	36.8%	89.7%	56.9%	77.5%	103%		60.3%	98.3%	38.9%
CCc1cc2c(cc1Cl)nc1c(=O)[nH]c(=O)nc-1n2CCOCC(C)(C)C	35.8%	68.5%	72.2%	119%	52.5%	110%	60.3%	101%	79.2%	
CN1CCN(c2ccc(Nc3nc(NCCNS(=O)(=O)c4ccc5ccccc5c4)c4sccc4n3)cc2)CC1	-21.3% (active)	49.8%	60.3%	90.1%	82.3%	128%	82.3%	75%	90.3%	
O=C(/C=C/c1cccc(C(F)(F)F)c1)Nc1cccc(C(F)(F)F)c1	68.6%	24.4%	33%	95.4%	47.7%	79.3%	53%	93%	46.4%	
Oc1ccc(-c2nc3ccc(/C(=N\N=C\c4ccc(Cl)cc4)c4ccccc4)cc3[nH]2)cc1	62.1%	33.9%	82.9%	97.1%	58.1%	106%	89.9%	98.3%	93%	
O=C(NNc1nc2cc(F)cc(F)c2n2cccc12)c1cccnn1	14.8%	11.8%	19%	46.3%	4.96% (active)	-1.52% (active)		32%	0.935% (active)	14%
